Test results taken from PubChem BioAssay AID1159580 (chemical genetic matrix, 2015).
Hit rate of the full screen: of about 5,500 compounds, about 2,000 (36%) were called active. Inconclusive results (about 18%) are left out. No stated cut-off is given here; in the data, active means normalized growth mostly below about 0.91 (no sharp cut-off); inconclusive means no clear call, values can overlap the other calls; inactive means mostly above about 0.92. The list shows a part of the results.

Assay: chemical genetic growth profiling, strain panel (AID 1159580);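 further: tested at 20 µM; growth read once vehicle control cultures reached saturation at 30 °C; 1 = growth at the plate median or of vehicle wells; lower values mean less growth of the strain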
Details: S. cerevisiae deletion strains, growth OD

Measured: normalized growth

N#Cc1c(N)sc2c1CCCCC2
inactive: locus YAL013W, strain DEP1, active compounds read low 0.959 | locus YBR229C, strain ROT2, active compounds read low 0.951 | locus YCL061C, strain MRC1, active compounds read low 0.945 | locus YDL101C, strain DUN1, active compounds read low 0.971 | locus YDR150W, strain NUM1, active compounds read low 1.02 | locus YGR078C, strain PAC10, active compounds read low 0.961 | locus YHR087W, strain rtc3, active compounds read low 0.975 | locus YJL187C, strain SWE1, active compounds read low 0.963 | locus YJR043C, strain POL32, active compounds read low 0.992 | locus YJR075W, strain HOC1, active compounds read low 0.945 | locus YLR039C, strain RIC1, active compounds read low 0.96 | locus YLR058C, strain SHM2 (second series), active compounds read low 0.956 | locus YLR262C, strain YPT6, active compounds read low 0.955 | locus YML094W, strain GIM5, active compounds read low 0.878 | locus YMR219W, strain ESC1, active compounds read low 0.95 | locus YMR263W, strain SAP30, active compounds read low 0.984 | locus YNL153C, strain GIM3, active compounds read low 0.953 | locus YNL298W, strain CLA4 (second series), active compounds read low 0.944 | locus YNL322C, strain KRE1, active compounds read low 0.964 | locus YNR030W, strain Alg12, active compounds read low 0.895 | locus YPL055C, strain LGE1, active compounds read low 0.97
active: locus YEL061C, strain CIN8, active compounds read low 0.903 | locus YHR030C, strain SLT2, active compounds read low 0.616 | locus YKL190W, strain CNB1, active compounds read low 0.927 | locus YLR085C, strain ARP6, active compounds read low 0.714 | locus YMR307W, strain GAS1, active compounds read low 0.662 | locus YPL241C, strain CIN2, active compounds read low 0.846 | locus YPR135W, strain CTF4, active compounds read low 0.498
